PubChem BioAssay AID1159580 (chemical genetic matrix, 2015)
Out of some 5,500 compounds screened, about 2,000 (36%) were called active. About 18% were inconclusive and are not listed. Some of the results follow. Unmarked numbers belong to inactive results. No stated cut-off is given here; in the data, active means normalized growth mostly below about 0.91 (no sharp cut-off); inconclusive means no clear call, values can overlap the other calls; inactive means mostly above about 0.92.

Experiment: chemical genetic growth profiling, strain panel (AID 1159580);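 further: tested at 20 µM; growth read once vehicle control cultures reached saturation at 30 °C; 1 = growth at the plate median or of vehicle wells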
Conditions: growth OD

O=C(O)c1cc(O)c(O)c(O)c1 showed a normalized growth (S. cerevisiae deletion strains, locus YJR066W, strain TOR1, stronger effect = lower value) of 0.929, a normalized growth (S. cerevisiae deletion strains, locus YKL009W, strain mrt4, stronger effect = lower value) of 1.03 and a normalized growth (S. cerevisiae deletion strains, locus YKL068W, stronger effect = lower value) of 1. For the same molecule, the normalized growth (S. cerevisiae deletion strains, locus YKL085W, strain MDH1 (second series), stronger effect = lower value) was 1.03, the normalized growth (S. cerevisiae deletion strains, locus YKL085W, strain MDH1, stronger effect = lower value) was 1.03 and the normalized growth (S. cerevisiae deletion strains, locus YKL160W, strain elf1, stronger effect = lower value) was 1.05. The normalized growth (S. cerevisiae deletion strains, locus YKR001C, strain vps1, stronger effect = lower value) was 1.07, the normalized growth (S. cerevisiae deletion strains, locus YKR026C, strain gcn3, stronger effect = lower value) was 1.02 and the normalized growth (S. cerevisiae deletion strains, locus YKR091W, strain srl3, stronger effect = lower value) was 1.01. For the same molecule, the normalized growth (S. cerevisiae deletion strains, locus YLL001W, strain dnm1, stronger effect = lower value) was 0.997, the normalized growth (S. cerevisiae deletion strains, locus YLL026W, stronger effect = lower value) was 1 and the normalized growth (S. cerevisiae deletion strains, locus YLL041C, strain sdh2, stronger effect = lower value) was 1.04. For the same molecule, the normalized growth (S. cerevisiae deletion strains, locus YLR027C, strain aat2, stronger effect = lower value) was 1.04, the normalized growth (S. cerevisiae deletion strains, locus YLR039C, strain RIC1, stronger effect = lower value) was 1.34 [resistant] (active) and the normalized growth (S. cerevisiae deletion strains, locus YLR058C, strain SHM2, stronger effect = lower value) was 1.06. For the same molecule, the normalized growth (S. cerevisiae deletion strains, locus YLR102C, strain apc9, stronger effect = lower value) was 1.02, the normalized growth (S. cerevisiae deletion strains, locus YLR113W, strain HOG1, stronger effect = lower value) was 0.985 and the normalized growth (S. cerevisiae deletion strains, locus YLR221C, strain rsa3, stronger effect = lower value) was 0.981. The normalized growth (S. cerevisiae deletion strains, locus YLR258W, strain gsy2, stronger effect = lower value) was 1.05, the normalized growth (S. cerevisiae deletion strains, locus YLR262C, strain YPT6 (second series), stronger effect = lower value) was 1.03 and the normalized growth (S. cerevisiae deletion strains, locus YLR262C, strain YPT6, stronger effect = lower value) was 1.26. It also gave a normalized growth (S. cerevisiae deletion strains, locus YLR268W, strain sec22, stronger effect = lower value) of 1.04, a normalized growth (S. cerevisiae deletion strains, locus YLR320W, strain mms22, stronger effect = lower value) of 1.02 and a normalized growth (S. cerevisiae deletion strains, locus YLR330W, strain CHS5, stronger effect = lower value) of 1.03. For the same molecule, the normalized growth (S. cerevisiae deletion strains, locus YLR342W, strain FKS1 (second series), stronger effect = lower value) was 1.05, the normalized growth (S. cerevisiae deletion strains, locus YLR342W, strain FKS1, stronger effect = lower value) was 1.03 and the normalized growth (S. cerevisiae deletion strains, locus YLR357W, strain rsc2, stronger effect = lower value) was 1.06. It also gave a normalized growth (S. cerevisiae deletion strains, locus YLR370C, strain arc18, stronger effect = lower value) of 1.02, a normalized growth (S. cerevisiae deletion strains, locus YLR371W, strain rom2, stronger effect = lower value) of 1.05 and a normalized growth (S. cerevisiae deletion strains, locus YLR384C, strain iki3, stronger effect = lower value) of 1.02. The normalized growth (S. cerevisiae deletion strains, locus YLR418C, strain cdc73, stronger effect = lower value) was 1.11, the normalized growth (S. cerevisiae deletion strains, locus YML016C, strain PPZ1, stronger effect = lower value) was 1.03 and the normalized growth (S. cerevisiae deletion strains, locus YML032C, strain rad52, stronger effect = lower value) was 1.03. For the same molecule, the normalized growth (S. cerevisiae deletion strains, locus YML120C, strain ndi1, stronger effect = lower value) was 1.01, the normalized growth (S. cerevisiae deletion strains, locus YML124C, strain tub3, stronger effect = lower value) was 1.02 and the normalized growth (S. cerevisiae deletion strains, locus YMR058W, strain fet3, stronger effect = lower value) was 1.01. It also gave a normalized growth (S. cerevisiae deletion strains, locus YMR078C, strain ctf18, stronger effect = lower value) of 1.03, a normalized growth (S. cerevisiae deletion strains, locus YMR125W, strain sto1, stronger effect = lower value) of 1.03 and a normalized growth (S. cerevisiae deletion strains, locus YMR129W, stronger effect = lower value) of 1.03. The normalized growth (S. cerevisiae deletion strains, locus YMR205C, strain PFK2, stronger effect = lower value) was 1.06, the normalized growth (S. cerevisiae deletion strains, locus YMR223W, strain ubp8, stronger effect = lower value) was 1.02 and the normalized growth (S. cerevisiae deletion strains, locus YMR231W, strain pep5, stronger effect = lower value) was 1.01. The normalized growth (S. cerevisiae deletion strains, locus YMR307W, strain GAS1, stronger effect = lower value) was 1.24, the normalized growth (S. cerevisiae deletion strains, locus YNL067W, strain RPL9B, stronger effect = lower value) was 1.02 and the normalized growth (S. cerevisiae deletion strains, locus YNL071W, strain lat1, stronger effect = lower value) was 1.06. It also gave a normalized growth (S. cerevisiae deletion strains, locus YNL183C, strain NPR1, stronger effect = lower value) of 0.933, a normalized growth (S. cerevisiae deletion strains, locus YNL209W, strain ssb2, stronger effect = lower value) of 1.01 and a normalized growth (S. cerevisiae deletion strains, locus YNL233W, strain BNI4, stronger effect = lower value) of 1.08. For the same molecule, the normalized growth (S. cerevisiae deletion strains, locus YNL248C, strain rpa49, stronger effect = lower value) was 1.08, the normalized growth (S. cerevisiae deletion strains, locus YNL250W, strain rad50, stronger effect = lower value) was 1.05 and the normalized growth (S. cerevisiae deletion strains, locus YNL271C, strain bni1, stronger effect = lower value) was 1.01. The normalized growth (S. cerevisiae deletion strains, locus YNL298W, strain CLA4, stronger effect = lower value) was 1.01, the normalized growth (S. cerevisiae deletion strains, locus YNL307C, strain MCK1, stronger effect = lower value) was 1.03 and the normalized growth (S. cerevisiae deletion strains, locus YNL322C, strain KRE1 (second series), stronger effect = lower value) was 1.03. For the same molecule, the normalized growth (S. cerevisiae deletion strains, locus YNR049C, strain mso1, stronger effect = lower value) was 1.01, the normalized growth (S. cerevisiae deletion strains, locus YNR052C, strain pop2, stronger effect = lower value) was 1.01 and the normalized growth (S. cerevisiae deletion strains, locus YOL006C, strain TOP1, stronger effect = lower value) was 1.36. The normalized growth (S. cerevisiae deletion strains, locus YOL012C, strain htz1) was 0.913, the normalized growth (S. cerevisiae deletion strains, locus YOL147C, strain pex11, stronger effect = lower value) was 1.02 and the normalized growth (S. cerevisiae deletion strains, locus YOR001W, strain rrp6, stronger effect = lower value) was 0.981. It also gave a normalized growth (S. cerevisiae deletion strains, locus YOR061W, strain CKA2, stronger effect = lower value) of 1.04, a normalized growth (S. cerevisiae deletion strains, locus YOR069W, strain VPS5, stronger effect = lower value) of 1.03 and a normalized growth (S. cerevisiae deletion strains, locus YOR070C, strain gyp1, stronger effect = lower value) of 1.02. It also gave a normalized growth (S. cerevisiae deletion strains, locus YOR080W, strain dia2, stronger effect = lower value) of 1.01, a normalized growth (S. cerevisiae deletion strains, locus YOR083W, strain WHI5, stronger effect = lower value) of 0.995 and a normalized growth (S. cerevisiae deletion strains, locus YOR106W, strain vam3, stronger effect = lower value) of 1.05. For the same molecule, the normalized growth (S. cerevisiae deletion strains, locus YOR136W, strain idh2, stronger effect = lower value) was 1.02, the normalized growth (S. cerevisiae deletion strains, locus YOR144C, strain elg1, stronger effect = lower value) was 1.01 and the normalized growth (S. cerevisiae deletion strains, locus YOR184W, strain ser1, stronger effect = lower value) was 1.05. For the same molecule, the normalized growth (S. cerevisiae deletion strains, locus YOR231W, strain MKK1, stronger effect = lower value) was 0.971, the normalized growth (S. cerevisiae deletion strains, locus YOR265W, strain rbl2, stronger effect = lower value) was 1 and the normalized growth (S. cerevisiae deletion strains, locus YOR270C, strain vph1, stronger effect = lower value) was 1.17. It also gave a normalized growth (S. cerevisiae deletion strains, locus YOR290C, strain snf2, stronger effect = lower value) of 1.05, a normalized growth (S. cerevisiae deletion strains, locus YOR316C, strain cot1, stronger effect = lower value) of 1.02 and a normalized growth (S. cerevisiae deletion strains, locus YPL051W, strain arl3, stronger effect = lower value) of 1.04. The normalized growth (S. cerevisiae deletion strains, locus YPL055C, strain LGE1, stronger effect = lower value) was 1.1, the normalized growth (S. cerevisiae deletion strains, locus YPL078C, strain atp4, stronger effect = lower value) was 1.05 and the normalized growth (S. cerevisiae deletion strains, locus YPL106C, strain sse1, stronger effect = lower value) was 1.06. For the same molecule, the normalized growth (S. cerevisiae deletion strains, locus YPL240C, strain hsp82, stronger effect = lower value) was 1.01, the normalized growth (S. cerevisiae deletion strains, locus YPL256C, strain CLN2, stronger effect = lower value) was 0.968 and the normalized growth (S. cerevisiae deletion strains, locus YPR119W, strain clb2, stronger effect = lower value) was 1.05. For the same molecule, the normalized growth (S. cerevisiae deletion strains, locus YPR141C, strain kar3, stronger effect = lower value) was 1.02, the normalized growth (S. cerevisiae deletion strains, locus YPR163C, strain tif3, stronger effect = lower value) was 1.03 and the normalized growth (S. cerevisiae deletion strains, locus YPR167C, strain met16, stronger effect = lower value) was 1.05. For the same molecule, the normalized growth (S. cerevisiae deletion strains, strain wtn01, stronger effect = lower value) was 1.03 and the normalized growth (S. cerevisiae strains, strain wild type, stronger effect = lower value) was 1.07.
